Bioassay records deposited in PubChem BioAssay by National Center for Advancing Translational Sciences (NCATS).
Cycloheximide cs: counter-screen for Shiga toxin inhibitors: cycloheximide protein synthesis inhibition | cell reporter, cycloheximide protein synthesis inhibition counterscreen | 12% of 300,000 active | max response, %; in the data active means max response mostly above about 13%, no sharp cut-off; inactive means mostly below about 14%; further: read at 38.3 µM for the half of the compounds with a filed dose; 0% is about no effect
Shiga toxin inh: inhibitors of Shiga toxin in Vero cells. Vero cells, Shiga toxin protein synthesis inhibition reporter. inhibition, % at 38.7 µM. 9.2% of 290,000 active. AID 2315; in the data active means inhibition mostly above about 28%, no sharp cut-off; inactive means mostly below about 43%; further: 0% is about no effect
Pf growth 96h: P. falciparum growth inhibition at 96 hours | P. falciparum luciferase reporter growth, 96 h | Potency, µM (series often up to 28.7 µM), for the others: at the highest dose activity change, negative = inhibition, hits mostly inhibitors | 6.9% of 320,000 active; further: potency means the concentration at half of the fitted maximal effect; on the % scale 0 is the no-effect control and ±100 the full control effect
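Readout is luminescence from an integrated firefly luciferase in P. falciparum. Red cells, 2% hematocrit and 0.05% parasitemia final, were cultured with compound through two parasite generations (96 hours) at 37 C, 5% CO2.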
HCMV antiviral: inhibitors of human cytomegalovirus. 4.5% of 410,000 active. AID 1259415. activity change, negative = inhibition, % at 57.5 µM. HFF cells, HCMV-luciferase reporter, 72 h; active compounds read low; in the data active means activity change below about -60%; inconclusive means no clear call, values can overlap the other calls; inactive means above about -39%; further: on the % scale 0 is the no-effect control and ±100 the full control effect
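HFF cells seeded 16 h at 37C, treated with compounds, infected with luciferase-reporter HCMV at MOI 1 PFU/cell; luciferase read at 72 h post infection, normalized to buffer-only and Salinomycin controls.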
Pf growth 48h: P. falciparum growth inhibition at 48 hours (one generation) | P. falciparum luciferase growth in erythrocytes, 48 h | Potency, µM (highest dose often 28.7 µM), inactives show top-dose activity change, negative = inhibition, usual class: inhibitors | 5.9% of 310,000 active | AID 504832; further: potency means the concentration at half of the fitted maximal effect; on the % scale 0 is the no-effect control and ±100 the full control effect
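Here the parasites carry a stable luciferase gene and grow inside erythrocytes in Albumax-based RPMI medium with compound for one erythrocytic cycle. Activity is scored as loss of luminescent signal.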
An asterisk follows results filed as active. Most compounds without a hit are left out; they make up all but 20% or so of the library. Unless noted, the call rests on the fitted dose curve; in most records, active means well fitted inhibition curve with a large enough effect; inconclusive means small, poorly fitted or top-dose-only effect, or another doubt; inactive means no such curve, though single readings can be large or run the other way.

COc1ccc2nc(NC(=O)CSC3=NCCS3)sc2c1 was read as Cycloheximide cs 32*, Shiga toxin inh 55, Pf growth 96h -14%, HCMV antiviral -28 and Pf growth 48h -2%.
Screening COC(=O)c1sc2cc([N+](=O)[O-])cc(SCC(C)C)c2c1N returned Cycloheximide cs -4, Shiga toxin inh 4, Pf growth 96h -24%, HCMV antiviral -64* and Pf growth 48h 42%.
COc1ccccc1CCNC(=O)CCSc1nc(-c2ccco2)cc(C(F)(F)F)n1 was read as Cycloheximide cs 1, Shiga toxin inh -5, Pf growth 96h -1%, HCMV antiviral -35 and Pf growth 48h 8.3µM*.
Screening COC(=O)c1ccc(NC(=O)Nc2cccc(F)c2)cc1 returned Cycloheximide cs 54*, Shiga toxin inh 86*, Pf growth 96h 11%, HCMV antiviral -11 and Pf growth 48h 335%.
COc1ccc(C2c3[nH]c4ccccc4c3CCN2C(=O)Cc2nonc2C)c(F)c1 (centres undefined) was read as Cycloheximide cs 37*, Shiga toxin inh 109*, Pf growth 96h inconclusive, HCMV antiviral 59 and Pf growth 48h 10µM*.
For O=C(Nc1cccc2[nH]ncc12)c1ccc(F)cc1 the results were Cycloheximide cs 20, Shiga toxin inh 22, Pf growth 96h 172%, HCMV antiviral -76* and Pf growth 48h 103%.
Screening N/C(=N\c1nc2ccccc2o1)NC(=O)c1cccc(Br)c1 returned Cycloheximide cs 35, Shiga toxin inh 1, Pf growth 96h 58%, HCMV antiviral inconclusive and Pf growth 48h 40%.
For CNC(=O)COC(=O)/C=C/c1cn(-c2ccccc2)nc1-c1ccc(C)o1 the results were Cycloheximide cs 3, Shiga toxin inh 9, Pf growth 96h 7.4µM*, HCMV antiviral -36 and Pf growth 48h 12µM*.
For Cc1cc(C)c(C#N)c(SCc2nc3ccccc3[nH]2)n1 the results were Cycloheximide cs 36*, Shiga toxin inh 94*, Pf growth 96h -68% and HCMV antiviral 69.
COc1ccc(C(C(=O)NC2CCCCC2)N(C(=O)c2ccco2)c2ccccc2C(C)=O)cc1OC (centres undefined) was read as Cycloheximide cs -3, Shiga toxin inh -7, Pf growth 96h 14%, HCMV antiviral 7 and Pf growth 48h inconclusive.
`Cc1ccc(C)c(OCCC(=O)OCC(=O)Nc2cc(S(=O)(=O)N3CCOCC3)ccc2C)c1` gave Pf growth 96h 7%, HCMV antiviral -25 and Pf growth 48h 0%.
For Cc1cc(C)n2nc(C(=O)Nc3nnc(C4CC4)s3)nc2n1 the results were Cycloheximide cs -2, Shiga toxin inh -18, Pf growth 96h 17%, HCMV antiviral -13 and Pf growth 48h 27%.
For CC(C)(C)OC(=O)N1CCCC(C(=O)Nc2cccc(C(=O)N3CCOCC3)c2)C1 (centres undefined) the results were HCMV antiviral 6.
CCC(O)(C(=O)Nc1ccccc1C(F)(F)F)c1ccccc1OC (centres undefined) was read as Pf growth 96h -33%, HCMV antiviral -6 and Pf growth 48h inconclusive.
`O=C(NC1CCCCC1)c1cc(Nc2cccc(C(F)(F)F)c2)nc2ccccc12` gave HCMV antiviral 5.
For Cc1cccc(C)c1Nc1ncnc2ccccc12 the results were Cycloheximide cs -2, Shiga toxin inh -5, Pf growth 96h -78%, HCMV antiviral 42 and Pf growth 48h 0%.
`CN1C(=O)c2ccc(NC(=O)C3CC3)cc2C1=O` gave Cycloheximide cs -1, Shiga toxin inh 16, Pf growth 96h 38%, HCMV antiviral 17 and Pf growth 48h 31%.
Screening COc1cc(CCC(=O)OCC(=O)NCCc2ccc(S(N)(=O)=O)cc2)cc(OC)c1OC returned HCMV antiviral 10.
`CCc1ccccc1N1C(=O)N(Cc2cccc(Cl)c2)c2ccccc2S1(=O)=O` gave HCMV antiviral -105*.
Screening COc1ccc(-c2nnc(C)c3nocc23)cc1 returned Cycloheximide cs -3, Shiga toxin inh -6, Pf growth 96h 11%, HCMV antiviral 5 and Pf growth 48h -26%.
`CCOc1ccccc1N(C(=O)c1snc(C(N)=O)c1N)C(C(=O)NC1CCCC1)c1cccs1` (centres undefined) gave Cycloheximide cs -3, Shiga toxin inh -11, Pf growth 96h inconclusive, HCMV antiviral -2 and Pf growth 48h 9.3µM*.
COc1ccccc1C1CC(=O)Oc2cc(OC)c(OC)c(OC)c21 (centres undefined) was read as Cycloheximide cs 0, Shiga toxin inh inactive and HCMV antiviral 16.
Screening Cc1ccc(CCSc2ccc(C(C)C)cc2)cn1 returned Cycloheximide cs 9.2*, Shiga toxin inh 30*, Pf growth 96h 12µM*, HCMV antiviral -16 and Pf growth 48h 11%.
